# Source: article PMC7862700, “An all-to-all approach to the identification of sequence-specific readers for epigenetic DNA modifications on cytosine”
# What was measured:
# Test in all cases: DAPPL (digital affinity profiling via proximity ligation, sequencing); 10 mM Tris-HCl pH 7.5, 50 mM NaCl, 1 mM DTT, 4% glycerol, room temperature, 30 min; GST-TFs on glutathione beads, 16-mer random dsDNA library, 0.1% formaldehyde crosslink after washing; high values mean tight binding
# [1] = biological target: T1, FEV (Homo sapiens, UniProt Q99581 1-238); details: protein: recombinant; tags: N-terminal GST; dsDNA, one strand shown
# T1 sequence: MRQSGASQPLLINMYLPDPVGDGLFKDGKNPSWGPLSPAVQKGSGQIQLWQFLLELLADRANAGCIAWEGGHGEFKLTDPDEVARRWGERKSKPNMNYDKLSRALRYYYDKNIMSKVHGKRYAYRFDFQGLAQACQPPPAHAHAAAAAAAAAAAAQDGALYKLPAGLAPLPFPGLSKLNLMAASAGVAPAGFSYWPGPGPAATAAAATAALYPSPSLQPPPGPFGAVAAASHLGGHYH
# Method in brief: (§1)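 Yeast served to express human transcription factors as GST fusions, which were then captured on glutathione beads and labelled with DNA barcodes. Pooled with a tag-only sample, they were incubated with 200 nmole of a 16-mer random double-stranded DNA library for 30 min at room temperature in Tris/NaCl/DTT/glycerol buffer, washed, crosslinked with 0.1% formaldehyde, ligated by proximity, amplified by PCR and sequenced. Dividing each hexamer's read frequency for a factor by its frequency for the tag-only sample gives the binding signal.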
# [2] = biological target: ETV5 (Homo sapiens, UniProt P41161 1-510); details: protein: recombinant; tags: N-terminal GST; dsDNA, one strand shown
# Method in brief: as §1
# [3] = biological target: HSF1 (Homo sapiens, UniProt Q00613 1-529); details: protein: recombinant; tags: N-terminal GST; chain copies: 3; dsDNA, one strand shown
# Method in brief: as §1
# [4] = biological target: T2, SPIC (Homo sapiens, UniProt Q8N5J4 1-248); details: protein: recombinant; tags: N-terminal GST; dsDNA, one strand shown
# T2 sequence: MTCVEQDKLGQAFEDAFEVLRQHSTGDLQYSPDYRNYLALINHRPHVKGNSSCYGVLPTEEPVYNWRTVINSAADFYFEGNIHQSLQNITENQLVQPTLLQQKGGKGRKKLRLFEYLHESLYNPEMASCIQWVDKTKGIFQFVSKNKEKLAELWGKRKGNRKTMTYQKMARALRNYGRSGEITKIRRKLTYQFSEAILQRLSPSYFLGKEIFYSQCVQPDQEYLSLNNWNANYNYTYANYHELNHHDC
# Method in brief: as §1
# [5] = biological target: ELF4 (Homo sapiens, UniProt Q99607 1-663); details: protein: recombinant; tags: N-terminal GST; dsDNA, one strand shown
# Method in brief: as §1
# [6] = biological target: T3, ELK4 (Homo sapiens, UniProt P28324-2 1-405); details: protein: recombinant; tags: N-terminal GST; dsDNA, one strand shown
# T3 sequence: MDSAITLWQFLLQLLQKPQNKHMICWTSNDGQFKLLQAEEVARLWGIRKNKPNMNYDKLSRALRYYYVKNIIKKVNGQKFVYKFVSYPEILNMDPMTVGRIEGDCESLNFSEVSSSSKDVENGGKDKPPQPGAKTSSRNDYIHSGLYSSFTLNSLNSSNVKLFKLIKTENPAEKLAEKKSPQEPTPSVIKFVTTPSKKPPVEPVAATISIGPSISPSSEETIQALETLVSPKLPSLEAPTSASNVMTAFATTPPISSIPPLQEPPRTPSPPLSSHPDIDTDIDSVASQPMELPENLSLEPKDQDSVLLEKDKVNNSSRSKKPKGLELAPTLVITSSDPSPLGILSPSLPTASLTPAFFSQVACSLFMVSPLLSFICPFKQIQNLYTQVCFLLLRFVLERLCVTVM
# Method in brief: as §1
# [7] = biological target: T4, ETV2 (Homo sapiens, UniProt O00321 1-342); details: protein: recombinant; tags: N-terminal GST; dsDNA, one strand shown
# T4 sequence: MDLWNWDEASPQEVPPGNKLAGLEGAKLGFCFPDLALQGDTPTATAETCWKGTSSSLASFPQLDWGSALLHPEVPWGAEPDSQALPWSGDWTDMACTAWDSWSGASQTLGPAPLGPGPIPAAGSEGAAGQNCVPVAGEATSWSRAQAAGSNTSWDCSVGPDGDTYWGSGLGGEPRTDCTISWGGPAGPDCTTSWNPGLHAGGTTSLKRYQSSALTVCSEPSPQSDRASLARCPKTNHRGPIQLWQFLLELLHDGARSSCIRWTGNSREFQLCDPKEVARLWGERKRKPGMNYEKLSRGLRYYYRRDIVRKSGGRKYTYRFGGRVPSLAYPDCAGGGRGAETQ
# Method in brief: as §1
# [8] = biological target: T5, ELF3 (Homo sapiens, UniProt P78545 1-371); details: protein: recombinant; tags: N-terminal GST; dsDNA, one strand shown
# T5 sequence: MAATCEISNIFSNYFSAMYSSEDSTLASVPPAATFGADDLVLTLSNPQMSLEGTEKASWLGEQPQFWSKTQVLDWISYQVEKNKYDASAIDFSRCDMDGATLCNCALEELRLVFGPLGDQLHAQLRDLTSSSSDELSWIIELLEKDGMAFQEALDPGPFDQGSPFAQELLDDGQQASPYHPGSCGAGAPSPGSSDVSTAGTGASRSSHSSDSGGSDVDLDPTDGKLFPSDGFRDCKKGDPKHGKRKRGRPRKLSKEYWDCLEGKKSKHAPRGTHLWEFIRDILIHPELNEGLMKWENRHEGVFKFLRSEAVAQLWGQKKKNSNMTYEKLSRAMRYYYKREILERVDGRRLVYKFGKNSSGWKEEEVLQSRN
# Method in brief: as §1
# [9] = biological target: CRX (Homo sapiens, UniProt O43186 1-299); details: protein: recombinant; tags: N-terminal GST; dsDNA, one strand shown
# Method in brief: as §1
# [10] = biological target: ETV1 (Homo sapiens, UniProt P50549 1-477); details: protein: recombinant; tags: N-terminal GST; dsDNA, one strand shown
# Method in brief: as §1
# Chain of ETV5 (P41161 whole entry): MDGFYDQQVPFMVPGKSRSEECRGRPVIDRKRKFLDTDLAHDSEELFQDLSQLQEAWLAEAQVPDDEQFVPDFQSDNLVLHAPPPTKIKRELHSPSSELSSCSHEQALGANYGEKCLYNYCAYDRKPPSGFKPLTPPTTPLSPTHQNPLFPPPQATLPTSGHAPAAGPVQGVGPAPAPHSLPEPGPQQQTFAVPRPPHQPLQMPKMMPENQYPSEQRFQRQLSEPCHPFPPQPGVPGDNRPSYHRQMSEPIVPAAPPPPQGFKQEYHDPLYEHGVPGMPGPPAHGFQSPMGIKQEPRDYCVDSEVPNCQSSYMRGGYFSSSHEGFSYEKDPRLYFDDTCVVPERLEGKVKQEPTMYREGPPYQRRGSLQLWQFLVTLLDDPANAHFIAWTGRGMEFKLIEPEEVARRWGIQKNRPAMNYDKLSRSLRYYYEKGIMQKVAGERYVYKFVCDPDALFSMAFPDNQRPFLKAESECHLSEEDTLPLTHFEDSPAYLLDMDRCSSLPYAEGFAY
# Chain of ELF4 (Q99607 whole entry): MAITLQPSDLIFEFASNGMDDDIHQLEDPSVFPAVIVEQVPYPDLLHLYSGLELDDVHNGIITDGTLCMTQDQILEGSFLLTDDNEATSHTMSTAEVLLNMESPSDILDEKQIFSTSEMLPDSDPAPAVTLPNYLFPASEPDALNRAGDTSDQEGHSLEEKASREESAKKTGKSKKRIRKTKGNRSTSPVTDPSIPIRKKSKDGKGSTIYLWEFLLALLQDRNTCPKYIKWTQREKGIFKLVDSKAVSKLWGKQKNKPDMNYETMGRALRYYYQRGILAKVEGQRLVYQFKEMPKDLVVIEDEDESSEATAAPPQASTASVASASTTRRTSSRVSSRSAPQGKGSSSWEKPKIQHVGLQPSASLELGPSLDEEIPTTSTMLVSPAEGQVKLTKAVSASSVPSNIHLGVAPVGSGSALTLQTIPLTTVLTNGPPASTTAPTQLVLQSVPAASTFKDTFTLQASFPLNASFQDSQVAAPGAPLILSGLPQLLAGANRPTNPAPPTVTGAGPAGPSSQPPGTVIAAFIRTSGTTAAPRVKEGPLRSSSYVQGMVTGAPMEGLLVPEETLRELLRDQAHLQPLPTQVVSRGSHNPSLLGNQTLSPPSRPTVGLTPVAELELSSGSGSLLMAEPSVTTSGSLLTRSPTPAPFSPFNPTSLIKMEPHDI
# Chain of CRX (O43186 whole entry): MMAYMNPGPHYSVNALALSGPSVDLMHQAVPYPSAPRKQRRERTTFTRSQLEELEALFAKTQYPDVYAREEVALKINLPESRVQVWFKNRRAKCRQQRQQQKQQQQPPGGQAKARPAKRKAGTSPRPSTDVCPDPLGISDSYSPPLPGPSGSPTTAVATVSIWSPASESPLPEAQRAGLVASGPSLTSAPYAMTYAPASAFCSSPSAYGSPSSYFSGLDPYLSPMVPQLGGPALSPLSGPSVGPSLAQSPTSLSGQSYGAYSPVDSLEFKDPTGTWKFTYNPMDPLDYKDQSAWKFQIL
# Chain of HSF1 (Q00613 whole entry): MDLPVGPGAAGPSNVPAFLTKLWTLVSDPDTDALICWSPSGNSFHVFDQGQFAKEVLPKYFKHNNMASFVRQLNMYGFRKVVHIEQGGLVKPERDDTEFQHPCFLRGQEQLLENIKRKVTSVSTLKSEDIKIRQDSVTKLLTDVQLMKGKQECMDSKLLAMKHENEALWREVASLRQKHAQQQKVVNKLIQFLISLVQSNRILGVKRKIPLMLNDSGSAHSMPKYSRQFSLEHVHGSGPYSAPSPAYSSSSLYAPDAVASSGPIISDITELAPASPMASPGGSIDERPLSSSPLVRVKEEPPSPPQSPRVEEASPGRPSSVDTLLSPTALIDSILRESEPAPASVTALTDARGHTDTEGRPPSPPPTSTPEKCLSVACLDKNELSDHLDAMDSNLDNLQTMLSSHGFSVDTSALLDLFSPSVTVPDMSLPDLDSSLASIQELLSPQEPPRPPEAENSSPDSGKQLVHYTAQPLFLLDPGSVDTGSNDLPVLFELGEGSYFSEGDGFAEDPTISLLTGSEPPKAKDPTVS
# Chain of ETV1 (P50549 whole entry): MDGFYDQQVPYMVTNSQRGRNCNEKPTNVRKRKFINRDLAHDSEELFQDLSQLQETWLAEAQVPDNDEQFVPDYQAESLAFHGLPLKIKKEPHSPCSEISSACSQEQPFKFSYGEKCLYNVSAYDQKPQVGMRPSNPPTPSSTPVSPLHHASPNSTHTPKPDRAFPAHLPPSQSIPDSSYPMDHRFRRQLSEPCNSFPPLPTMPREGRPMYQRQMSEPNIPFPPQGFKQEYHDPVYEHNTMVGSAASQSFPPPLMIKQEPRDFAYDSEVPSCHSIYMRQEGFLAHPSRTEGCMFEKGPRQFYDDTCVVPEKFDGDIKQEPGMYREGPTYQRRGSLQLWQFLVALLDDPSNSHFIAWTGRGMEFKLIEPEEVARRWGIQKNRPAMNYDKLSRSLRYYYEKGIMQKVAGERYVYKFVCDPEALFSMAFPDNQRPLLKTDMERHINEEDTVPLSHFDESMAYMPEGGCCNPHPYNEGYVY
Sequence,binding signal [1],binding signal [2],binding signal [3],binding signal [4],binding signal [5],binding signal [6],binding signal [7],binding signal [8],binding signal [9],binding signal [10]
CTCCGC,"1.43 fold enrichment (6-mer frequency, TF over GST control)","1.52 fold enrichment (6-mer frequency, TF over GST control)","1.15 fold enrichment (6-mer frequency, TF over GST control)","1.51 fold enrichment (6-mer frequency, TF over GST control)","1.67 fold enrichment (6-mer frequency, TF over GST control)","1.39 fold enrichment (6-mer frequency, TF over GST control)","1.57 fold enrichment (6-mer frequency, TF over GST control)","1.38 fold enrichment (6-mer frequency, TF over GST control)","1.3 fold enrichment (6-mer frequency, TF over GST control)","1.56 fold enrichment (6-mer frequency, TF over GST control)"
CGTCTT,"1.33 fold enrichment (6-mer frequency, TF over GST control)","1.37 fold enrichment (6-mer frequency, TF over GST control)","1.31 fold enrichment (6-mer frequency, TF over GST control)","1.38 fold enrichment (6-mer frequency, TF over GST control)","1.38 fold enrichment (6-mer frequency, TF over GST control)","1.21 fold enrichment (6-mer frequency, TF over GST control)","1.29 fold enrichment (6-mer frequency, TF over GST control)","1.56 fold enrichment (6-mer frequency, TF over GST control)","1.5 fold enrichment (6-mer frequency, TF over GST control)","1.48 fold enrichment (6-mer frequency, TF over GST control)"
CCCCCA,"1.21 fold enrichment (6-mer frequency, TF over GST control)","1.19 fold enrichment (6-mer frequency, TF over GST control)","1.06 fold enrichment (6-mer frequency, TF over GST control)","1.16 fold enrichment (6-mer frequency, TF over GST control)","1.2 fold enrichment (6-mer frequency, TF over GST control)","1.19 fold enrichment (6-mer frequency, TF over GST control)","1.4 fold enrichment (6-mer frequency, TF over GST control)","1.3 fold enrichment (6-mer frequency, TF over GST control)","1.02 fold enrichment (6-mer frequency, TF over GST control)","1.18 fold enrichment (6-mer frequency, TF over GST control)"
TATACT,"1.29 fold enrichment (6-mer frequency, TF over GST control)","1.34 fold enrichment (6-mer frequency, TF over GST control)","1.4 fold enrichment (6-mer frequency, TF over GST control)","1.43 fold enrichment (6-mer frequency, TF over GST control)","1.31 fold enrichment (6-mer frequency, TF over GST control)","1.25 fold enrichment (6-mer frequency, TF over GST control)","1.31 fold enrichment (6-mer frequency, TF over GST control)","1.3 fold enrichment (6-mer frequency, TF over GST control)","1.68 fold enrichment (6-mer frequency, TF over GST control)","1.34 fold enrichment (6-mer frequency, TF over GST control)"
ATTATC,"1.29 fold enrichment (6-mer frequency, TF over GST control)","1.26 fold enrichment (6-mer frequency, TF over GST control)","2.51 fold enrichment (6-mer frequency, TF over GST control)","1.34 fold enrichment (6-mer frequency, TF over GST control)","1.32 fold enrichment (6-mer frequency, TF over GST control)","1.39 fold enrichment (6-mer frequency, TF over GST control)","1.38 fold enrichment (6-mer frequency, TF over GST control)","1.39 fold enrichment (6-mer frequency, TF over GST control)","3.86 fold enrichment (6-mer frequency, TF over GST control)","1.31 fold enrichment (6-mer frequency, TF over GST control)"
TGTCCT,"1.45 fold enrichment (6-mer frequency, TF over GST control)","1.56 fold enrichment (6-mer frequency, TF over GST control)","1.06 fold enrichment (6-mer frequency, TF over GST control)","1.53 fold enrichment (6-mer frequency, TF over GST control)","1.4 fold enrichment (6-mer frequency, TF over GST control)","1.28 fold enrichment (6-mer frequency, TF over GST control)","1.67 fold enrichment (6-mer frequency, TF over GST control)","1.46 fold enrichment (6-mer frequency, TF over GST control)","1.12 fold enrichment (6-mer frequency, TF over GST control)","1.55 fold enrichment (6-mer frequency, TF over GST control)"
AGTATC,"1.12 fold enrichment (6-mer frequency, TF over GST control)","1.18 fold enrichment (6-mer frequency, TF over GST control)","1.03 fold enrichment (6-mer frequency, TF over GST control)","1.14 fold enrichment (6-mer frequency, TF over GST control)","1.12 fold enrichment (6-mer frequency, TF over GST control)","1.1 fold enrichment (6-mer frequency, TF over GST control)","1.26 fold enrichment (6-mer frequency, TF over GST control)","1.16 fold enrichment (6-mer frequency, TF over GST control)","1.03 fold enrichment (6-mer frequency, TF over GST control)","1.07 fold enrichment (6-mer frequency, TF over GST control)"
